PubChem BioAssay (NCI)
Compounds without any hit were thinned out: in the full panel of roughly 83,000, 20% have a hit.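 Compound tested at a single concentration for 48 hours in 96-well plates; a percent growth value below 10 was scored as active.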 Calls of active or inactive are those of the source.

Columns and labels:
Experiment in all cases: NCI-60 one-dose screen, 48 h (100 = growth as untreated, 0 = no growth, -100 = all killed)
Conditions in all cases: 10 µM unless noted
[1] = system: NCI-H23 lung
[2] = system: NCI-H226 lung
[3] = system: NCI-H322M lung
[4] = system: NCI-H460 lung
[5] = system: HOP-92 NSCLC
[6] = system: NCI-H522 lung
[7] = system: A549/ATCC NSCLC
[8] = system: 786-0 renal
[9] = system: COLO 205 colon
[10] = system: DU-145 prostate
[11] = system: K-562 leukemia
[12] = system: MALME-3M melanoma
[13] = system: MDA-MB-231 breast
[14] = system: RXF 393 renal
[15] = system: SF-268 CNS
[16] = system: SF-295 CNS
[17] = system: SF-539 CNS
[18] = system: UACC-257 melanoma
[19] = system: M14 melanoma

Measured: growth

FC(F)(F)c1cccc([Si](F)(c2cccc(C(F)(F)F)c2)c2cccc(C(F)(F)F)c2)c1
inactive: [1] 43.4% | [2] 70.3% | [3] 91% | [4] 73.9% | [5] 16.1% | [6] 53.2% | [7] 78.1% | [8] 50.5% | [9] 102% | [10] 94% | [11] 62.2% | [12] 106% | [13] 80.4% | [14] 87.6% | [15] 84% | [16] 69.2% | [17] 101% | [18] 81.3% | [19] 86.1%

COc1cc(NC(C)CCCN2C(=O)c3ccccc3C2=O)c2ncccc2c1OC (stereo not given)
inactive: [1] 91.6% | [2] 98.2% | [3] 79.5% | [4] 103% | [5] 45.4% | [6] 70.8% | [7] 100% | [8] 91.1% | [9] 101% | [10] 104% | [11] 71.3% | [12] 74.1% | [13] 90.2% | [14] 95% | [15] 108% | [16] 81.1% | [17] 98.6% | [18] 99.4% | [19] 78.7%

COC1OCC(OS(=O)(=O)c2ccc(C)cc2)C(OC(=O)c2ccccc2)C1OC(=O)c1ccccc1 (stereo not given)
inactive: [1] 68.4% | [2] 68.4% | [3] 76.6% | [4] 17.4% | [5] 62.2% | [6] 19% | [7] 48.7% | [8] 42.1% | [9] 36.4% | [10] 66.6% | [11] 37.8% | [12] 37.3% | [13] 57.2% | [14] 49.6% | [15] 62.4% | [16] 30% | [17] 39.2% | [18] 71% | [19] 34.3%

COc1cc(C(=O)NNC(=O)c2ccccc2C(=O)O)cc(OC)c1OC
active: [14] -3.15%
inactive: [1] 15.9% | [2] 74.6% | [3] 80.7% | [4] 11.9% | [5] 55.3% | [6] 32.2% | [7] 52.7% | [8] 38.8% | [9] 37.5% | [10] 56.8% | [11] 43.1% | [12] 62% | [13] 45.2% | [15] 53.8% | [16] 46.8% | [17] 30.1% | [18] 69.9% | [19] 51.4%

O=C(Cn1c2ccccc2c2ccncc21)N/N=C\c1ccc2ccccc2c1
active: [4] 5.42% | [5] -7.39% | [7] -10.1% | [8] -3.98% | [10] 9.11% | [12] 3.45% | [13] 5.36% | [14] 1.74%
inactive: [1] 55% | [2] 31.9% | [3] 39.1% | [9] 31.6% | [15] 41.6% | [16] 28.7% | [17] 27.6% | [18] 59.7% | [19] 30.9%

COc1ccc(-c2nn(-c3ccc(NC(=O)Nc4ccc(Cl)c(Cl)c4)cc3)cc2-c2ccncc2)cc1Cl
active: [1] 6.03% | [2] 6.82% | [4] -21.1% | [5] -17% | [6] 0.622% | [8] 2.7% | [9] -47.7% | [13] 0.693% | [14] -55.7% | [16] 1.08% | [19] 6.66%
inactive: [3] 47.2% | [7] 15% | [10] 28.6% | [11] 11.6% | [12] 16% | [15] 31.1% | [17] 15.7% | [18] 11.9%

COc1ccccc1NC(=O)COc1ccc(/C=C2/Oc3cc4occc4c(OC)c3C2=O)cc1OC
inactive: [1] 97.1% | [2] 101% | [3] 115% | [4] 114% | [5] 99.1% | [6] 86.9% | [7] 96.6% | [8] 96.1% | [9] 114% | [10] 114% | [11] 99.4% | [12] 115% | [13] 99.8% | [14] 103% | [15] 103% | [16] 103% | [17] 101% | [18] 100% | [19] 106%

NS(=O)(=O)c1ccc(-n2nc(-c3ccc(Cl)cc3)ccc2=O)cc1
inactive: [1] 91.1% | [2] 103% | [3] 110% | [4] 98% | [5] 90.9% | [6] 16% | [7] 95.4% | [8] 92.9% | [9] 113% | [10] 102% | [11] 45.9% | [12] 113% | [13] 118% | [14] 95.6% | [15] 96.5% | [17] 84.4% | [18] 96.6% | [19] 96.2%
active: [16] -4.7%

CCN(CC)CCC(C(=O)O)(c1ccccc1)c1ccccc1
inactive: [1] 95.3% | [2] 106% | [3] 103% | [4] 105% | [5] 101% | [6] 89.7% | [7] 110% | [8] 96.4% | [9] 101% | [10] 107% | [11] 102% | [12] 89.7% | [13] 99.4% | [14] 118% | [15] 93.9% | [16] 97% | [17] 93.9% | [18] 113% | [19] 97%

Nc1n[nH]c2cccc(C#Cc3cccc(NC(=O)c4cccc(C(F)(F)F)c4)c3)c12
active: [5] -4.2% | [12] -0.658% | [13] 9.5% | [14] -13.7% | [17] -19.9%
inactive: [1] 39.5% | [2] 44% | [3] 46.5% | [4] 40.3% | [6] 41.2% | [7] 43.4% | [8] 23.1% | [9] 16.5% | [10] 48.5% | [15] 32.7% | [16] 50.3% | [18] 50.3% | [19] 10.4%

Nc1nc(Cl)cc(NCc2ccc(CNc3cc(Cl)nc(N)n3)cc2)n1
inactive: [1] 75.7% | [2] 70.8% | [3] 102% | [4] 115% | [5] 92.9% | [6] 49.8% | [7] 87.2% | [8] 101% | [9] 103% | [10] 96.4% | [11] 47.8% | [12] 182% | [13] 83.1% | [14] 90.9% | [15] 98.2% | [16] 105% | [17] 87.3% | [18] 96% | [19] 133%

NC(N)=N/N=C/c1ccc([N+](=O)[O-])cc1
inactive: [1] 91.4% | [2] 101% | [3] 93.5% | [4] 104% | [5] 104% | [6] 107% | [7] 109% | [8] 103% | [9] 113% | [10] 125% | [11] 117% | [12] 103% | [13] 101% | [14] 102% | [15] 103% | [16] 91.3% | [17] 105% | [18] 102% | [19] 105%

O=C(/C=C/c1ccccc1)Oc1ccc(/C=C/c2cc(OC(=O)/C=C/c3ccccc3)cc(OC(=O)/C=C/c3ccccc3)c2)cc1
inactive: [1] 102% | [2] 91.4% | [3] 90.6% | [4] 100% | [5] 95.8% | [6] 77% | [7] 83.9% | [8] 102% | [9] 97.4% | [10] 104% | [11] 94.8% | [12] 91.2% | [13] 104% | [14] 114% | [15] 99.5% | [16] 101% | [17] 91.8% | [18] 81.7% | [19] 100%

COc1cc2c(cc1OCCCCC(=O)Nc1ccc(-c3nc4ccccc4s3)cc1)N=C[C@@H]1CCCN1C2=O
active: [1] -11.4% | [2] -43.7% | [3] -0.382% | [4] -19.5% | [5] -53% | [7] -42.2% | [8] -6.44% | [9] -60.5% | [10] 3.12% | [11] -17.6% | [12] -80.2% | [14] -83% | [15] 7.56% | [17] -46.6% | [18] -47.1% | [19] -59.3%
inactive: [13] 14.7% | [16] 18.3%

COc1ccc(-c2[nH]c3ccccc3c2/C=C(\C#N)S(=O)(=O)c2ccccc2)cc1
inactive: [1] 17.5% | [2] 65.2% | [3] 61.9% | [5] 65.5% | [6] 26.8% | [7] 33.9% | [8] 22.1% | [10] 12.3% | [11] 33.8% | [12] 73.6% | [13] 31.5% | [15] 45.1% | [18] 73.2% | [19] 20.2%
active: [4] 3.97% | [9] -39.4% | [14] -12.2% | [16] -11.5% | [17] -30.7%

CC(C)CNCC(=O)Nc1ccc(Cc2ccc(NC(=O)CNCC(C)C)cc2)cc1
active: [11] -27.7% | [12] -23% | [13] -0.499%
inactive: [1] 84% | [2] 68.6% | [3] 78.2% | [4] 43.1% | [5] 38.4% | [6] 48.3% | [7] 65% | [8] 42.8% | [9] 53.8% | [10] 58.3% | [14] 46.7% | [15] 59.7% | [16] 78.5% | [17] 77.8% | [18] 62.6% | [19] 38.6%
